In the supplement of paper PMC8371130:
Counter-ions that a name gives are not always drawn.

Test system: HL-1
Test: relative cell viability (CellTiter-Glo) vs DMSO control (% of DMSO control); higher = more viable cells
Outline: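 Plating of HL-1 mouse atrial cardiomyocytes at 1000 cells per well in 384-well plates was done together with compounds at 40, 200, 1000 or 5000 nM in 0.01% DMSO. A day later the cells faced 48 h of 1% O2 and then 24 h of reoxygenation, or matching normoxia. Viability was measured via CellTiter-Glo luminescence and set relative to vehicle-treated control cells.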

[1] = oxygen condition: hypoxia 48 h (1% O2) + reoxygenation 24 h, 40 nM
[2] = oxygen condition: hypoxia 48 h (1% O2) + reoxygenation 24 h, 200 nM
[3] = oxygen condition: hypoxia 48 h (1% O2) + reoxygenation 24 h, 1000 nM
[4] = oxygen condition: hypoxia 48 h (1% O2) + reoxygenation 24 h, 5000 nM
[5] = oxygen condition: normoxia 72 h, 40 nM
[6] = oxygen condition: normoxia 72 h, 200 nM
[7] = oxygen condition: normoxia 72 h, 1000 nM
[8] = oxygen condition: normoxia 72 h, 5000 nM

Structure (SMILES)	relative cell viability [1]	relative cell viability [2]	relative cell viability [3]	relative cell viability [4]	relative cell viability [5]	relative cell viability [6]	relative cell viability [7]	relative cell viability [8]
Cc1ccc(O)c([C@H](CCN(C(C)C)C(C)C)c2ccccc2)c1 [Tolterodine tartrate]	108	105	102	109	104	112	107	110
CC(=O)OCC[N+](C)(C)C [Acetylcholine chloride]	93.2	99.1	101	106	91.7	101	104	106
CC(=O)O[C@@]12CO[C@@H]1C[C@H](O)[C@@]1(C)C(=O)[C@H](O)C3=C(C)[C@@H](OC(=O)[C@H](O)[C@@H](NC(=O)OC(C)(C)C)c4ccccc4)C[C@@](O)([C@@H](OC(=O)c4ccccc4)[C@H]21)C3(C)C [Docetaxel]	26.9	24.1	27.2	29.3	19.3	23	22.6	23.6
CCCCNc1ccc(C(=O)OCCN(C)C)cc1 [Tetracaine hydrochloride]	97.8	104	107	106	103	106	111	108
N=C(N)NC(=N)NCCc1ccccc1 [Phenformin hydrochloride]	101	95.3	99.6	74.1	101	103	104	71.8
O=C(CCCN1CCN(c2ccccn2)CC1)c1ccc(F)cc1 [Azaperone]	107	104	102	103	102	107	110	111
Clc1ccc2c(c1)CCc1cccnc1C2=C1CCNCC1 [Desloratadine]	92.5	109	102	97	105	97.5	104	103
C=C1CC[C@H](O)C/C1=C/C=C1\CCC[C@]2(C)[C@@H]([C@H](C)/C=C/[C@H](C)C(C)C)CC[C@@H]12 [Vitamin D2]	102	99.8	111	112	107	105	109	110
O=C1CN2Cc3c(ccc(Cl)c3Cl)N=C2N1 [Anagrelide HCl]	97.6	98.7	97.5	108	99.8	100	105	111
O=C(CCCN1CCC(O)(c2ccc(Cl)cc2)CC1)c1ccc(F)cc1 [Haloperidol]	101	99.4	102	101	92.8	98	100	98.5
OCCOCCN1CCN(C(c2ccccc2)c2ccc(Cl)cc2)CC1 (centres undefined) [Hydroxyzine 2HCl]	104	107	109	114	102	107	105	109
Cc1ncc([N+](=O)[O-])n1CC(O)CCl (centres undefined) [Ornidazole]	106	109	123	115	108	108	103	117
CO[C@H]1O[C@@H]2O[C@@]3(C)CC[C@H]4[C@H](C)CC[C@@H]([C@H]1C)[C@@]24OO3 [Artemether]	104	103	100	60.3	103	102	98.3	93.2
CCN(Cc1ccncc1)C(=O)C(CO)c1ccccc1 (centres undefined) [Tropicamide]	102	99.4	101	107	99.4	102	101	104
CN(C)CCN(Cc1ccccc1)c1ccccn1 [Tripelennamine HCl]	97.8	87.6	88	103	93	91.8	94.1	105
CC1COc2c(N3CCN(C)CC3)c(F)cc3c(=O)c(C(=O)O)cn1c23 (centres undefined) [Ofloxacin]	99.3	99.8	97.8	108	98.5	97.3	62.4	115
C[N+]1(C)CCC(=C(c2ccccc2)c2ccccc2)CC1 [Diphemanil methylsulfate]	104	100	104	104	102	104	106	100
CC(=O)OCC(=O)NCCCOc1cccc(CN2CCCCC2)c1 [Roxatidine acetate HCl]	105	104	99.8	114	110	102	107	108
Cc1cn([C@H]2C[C@H](N=[N+]=[N-])[C@@H](CO)O2)c(=O)[nH]c1=O [Zidovudine]	106	109	119	112	110	110	112	109
COc1ccc(Cl)cc1C(=O)NCCc1ccc(S(=O)(=O)NC(=O)NC2CCCCC2)cc1 [Glyburide]	103	106	103	104	103	103	108	109
Cc1ccc(Nc2nccc(N(C)c3ccc4c(C)n(C)nc4c3)n2)cc1S(N)(=O)=O [Pazopanib HCl]	94.1	106	105	109	103	113	104	109
CC(C)NCC(O)c1ccc(NS(C)(=O)=O)cc1 (centres undefined) [Sotalol]	100	98.9	93	99.8	96.9	94.1	98.4	104

Structure (SMILES)	relative cell viability [1]	relative cell viability [2]	relative cell viability [3]	relative cell viability [4]	relative cell viability [5]	relative cell viability [6]	relative cell viability [7]	relative cell viability [8]
N=C(N)Nc1ccc(C(=O)Oc2ccc3cc(C(=N)N)ccc3c2)cc1 [Nafamostat mesylate]	103	104	108	105	105	110	111	107
CC(C)n1c(/C=C/C(O)CC(O)CC(=O)O)c(-c2ccc(F)cc2)c2ccccc21 (centres undefined) [Fluvastatin sodium]	88.9	57.3	17.3	3.7	101	83.5	28.6	4.76
C[C@H]1c2cccc(O)c2C(=O)C2=C(O)[C@]3(O)C(=O)C(C(N)=O)=C(O)[C@@H](N(C)C)[C@@H]3[C@@H](O)[C@@H]21 [Doxycycline HCl]	102	104	105	107	105	106	95.6	92.9
Nc1ccc(C(=O)O)c(O)c1 [Aminosalicylate sodium]	95.2	102	102	108	105	105	114	108
Cc1cc(C2CCCCC2)n(O)c(=O)c1 [Ciclopirox]	95.4	92.3	80.4	5.32	87.8	69.4	20	2.16
CC(=O)[C@H]1CC[C@H]2[C@@H]3CC=C4C[C@@H](O)CC[C@]4(C)[C@H]3CC[C@]12C [Pregnenolone]	100	103	106	117	101	101	105	107
CCOc1nc2cccc(C(=O)O)c2n1Cc1ccc(-c2ccccc2-c2nnn[nH]2)cc1 [Candesartan]	110	105	110	109	107	109	108	110
Clc1ccc2c(c1)C(N1CCNCC1)=Nc1ccccc1O2 [Amoxapine]	102	100	104	109	98.5	105	111	113
CCN(CC)CCOC(=O)C1(C2CCCCC2)CCCCC1 [Dicyclomine HCl]	94.1	95.7	97.1	100	92.4	101	97.2	105
C#Cc1cccc(Nc2ncnc3cc(OCCOC)c(OCCO)cc23)c1	100	106	107	109	111	104	105	121
CC(=O)Nc1ccccc1 [Acetanilide]	96.5	98.9	100	111	101	94.9	98	105
CC(C)c1c(C(=O)Nc2ccccc2)c(-c2ccccc2)c(-c2ccc(F)cc2)n1CC[C@@H](O)C[C@@H](O)CC(=O)O [Atorvastatin calcium]	107	95.8	102	41.7	96.4	98.8	81.6	19.9
CCOC(=O)C1=C(C)NC(C)=C(C(=O)OC)C1c1cccc([N+](=O)[O-])c1 (centres undefined) [Nitrendipine]	95.9	106	98.1	107	107	103	104	111
CCN[C@H]1CN(CCCOC)S(=O)(=O)c2sc(S(N)(=O)=O)cc21 [Brinzolamide]	101	84.5	62.4	3.36	98.2	81.9	57.5	3.09
Cn1ccnc1S [Methimazole]	102	99.9	105	98.1	107	100	95.4	95.9
COCCCC/C(=N\OCCN)c1ccc(C(F)(F)F)cc1 [Fluvoxamine maleate]	101	109	94.9	94.7	109	98.3	106	95.2
COc1ccccc1OCCNCC(O)COc1cccc2[nH]c3ccccc3c12 (centres undefined) [Carvedilol]	93.5	110	107	108	104	105	107	107
COc1ccccc1N1CCN(CC(O)COc2cccc3ccccc23)CC1 (centres undefined) [Naftopidil]	103	101	104	101	102	100	102	103
C=C[C@H]1CN2CC[C@H]1C[C@H]2[C@H](O)c1ccnc2ccc(OC)cc12 [Quinine hydrochloride dihydrate]	103	104	102	104	102	101	103	111
Cc1cccc(Nc2ccncc2S(=O)(=O)NC(=O)NC(C)C)c1 [Torsemide]	103	102	107	106	106	112	112	105
COC(=O)C1=C(C)NC(C)=C(C(=O)OCCN2CCN(C(c3ccccc3)c3ccccc3)CC2)C1c1cccc([N+](=O)[O-])c1 (centres undefined) [Manidipine]	103	103	99.6	105	102	99.2	103	103
